This is a sample that favours compounds with a hit; in the whole collection about 17% have one here.
ATXN2 expr inh: inhibitors of ATXN2 expression; HEK-293 ATXN2-luciferase reporter, luminescence, 24 h; Potency, µM (top dose mostly 57 µM), for inactives: at the highest dose activity change, negative = inhibition, most hits filed as inhibitors; 360,000 tested, 0.72% active; note: % is set by controls: 0 for no effect and ±100 for the full control effect; nearly all actives have a fitted effect of over 55% in size
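ATXN2-luciferase reporter cells (luciferase flanked by upstream and downstream ATXN2 gene portions) were treated 24 h at 37 °C with compounds at up to 57 uM. SteadyGlo luminescence gave expression; GF-AFC fluorescence gave viability.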
HepG2 viability: kills HepG2 cells in TGF-b inhibitor counter-screen; HepG2 CAGA-GFP viability, ATP luminescence, 18 h; Potency, µM (titrated, usually from 46.1 µM), for inactives: top-dose activity change, negative = cytotoxicity, actives largely listed as cytotoxic; 410,000 tested, 0.76% active; AID 588856
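HepG2 CAGA-GFP cells (1000/well, DMEM with 1% FBS) received compound, then TGF-beta at 500 pg/mL final, and were incubated 18 hours at 37 degrees C. Viability was read by CellTiter-Glo luminescence. Media-only wells were set as complete cell-killing and DMSO as no toxicity.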
DT40 TDP1 CPT: growth inhibition of DT40 Tdp1-/-;hTDP1 cells with camptothecin (screen for TDP1 inhibitors) | Potency, µM (titrated, usually from 46.2 µM), without a hit: top-dose activity change, negative = growth inhibition, usual class: inhibitors | chicken DT40 Tdp1-/-;hTDP1 cells + 20 nM CPT, ATP luminescence, 48 h | 420,000 tested, 12% active | AID 686979; note: % is set by controls: 0 for no effect and ±100 for the full control effect; nearly all actives have a fitted effect of over 55% in size
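Cell growth measured by CellTiter-Glo luminescence after a minimum 48 h, 37 C compound exposure with 20 nM CPT in Tdp1-knockout DT40 cells stably expressing hTDP1, seeded 400/well; qHTS titration format.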
S2 tox: viability counter-screen for ATXN expression inhibitors. S2 cells (HEK-293 line with an ATXN2-luciferase reporter) viability, CellTiter-Fluor protease fluorescence, 24 h. Potency, µM (series often up to 56.7 µM), actives largely listed as cytotoxic. 400,000 tested, 0.49% active. AID 651635; note: nearly all actives have a fitted effect of over 40% in size
TGFb SMAD3 inh: inhibitors of TGF-b signaling. HepG2 CAGA-GFP TGF-b/SMAD3 reporter, GFP fluorescence, 18 h; TGF-beta stimulated, 500 pg/mL final. AID 588855. 410,000 tested, 1.2% active. Potency, µM (highest dose often 46.1 µM), for the others: top-dose activity, negative = inhibition, hits mostly inhibitors; note: % is set by controls: 0 for no effect and ±100 for the full control effect; nearly all actives have a fitted effect of over 65% in size
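Read-out: total well GFP (ex488/em500-530) summed from mean per-cell fluorescence. Cells: HEPG2 CAGA-GFP, 1% FBS DMEM, 18 h at 37 degrees C with 500 pg/mL final TGF-beta. Unstimulated wells served as the full-inhibition control; stimulated DMSO wells = 0%.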
TDP1 cell noCPT: qHTS for Inhibitors of human tyrosyl-DNA phosphodiesterase 1 (TDP1): qHTS in cells in absence of CPT; DT40 Tdp1-/- hTDP1 cells, no CPT, ATP luminescence, 48 h; Potency, µM (highest dose often 46.2 µM), for inactives: at the highest dose activity change, negative = growth inhibition, usual class: inhibitors; 420,000 tested, 15% active; AID 686978, 2013; note: % is set by controls: 0 for no effect and ±100 for the full control effect; nearly all actives have a fitted effect of over 55% in size
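No-CPT arm: Tdp1-/-;hTDP1 DT40 cells (400/well) plus compounds, incubated ≥48 hr at 37 °C. Readout CellTiter-Glo luminescence.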
Active calls of the source: *; [ ] = remark or other dose. Calls come from the whole dose curve; as a rule, active = well fitted curve in the direction sought with a large enough effect; inconclusive = small, poorly fitted or top-dose-only effect, or another doubt; inactive = no such curve, though single readings can be large; an effect the other way counts as inactive or inconclusive. Potency is the fitted concentration of half-maximal effect.

O=C(CCCCCCCC(=O)N1CCCC1)N1CCCC1 was read as ATXN2 expr inh 5.0%, HepG2 viability -13.9%, DT40 TDP1 CPT 1.3%, S2 tox inactive, TGFb SMAD3 inh -5.8% and TDP1 cell noCPT -20.0%.
CN1C(=O)C(N=Nc2ccc([N+](=O)[O-])cc2)SC1=S (centres undefined) was read as ATXN2 expr inh -21.9%, HepG2 viability -23.3%, DT40 TDP1 CPT 7.31µM*, S2 tox inactive, TGFb SMAD3 inh inconclusive and TDP1 cell noCPT 6.51µM*.
For O=C1CC(c2c(Cl)cccc2Cl)c2c(ccc3ccccc23)N1 (centres undefined) the results were ATXN2 expr inh -6.1%, HepG2 viability -34.1%, DT40 TDP1 CPT inconclusive, S2 tox inconclusive, TGFb SMAD3 inh inconclusive and TDP1 cell noCPT 25.9µM*.
Screening COc1ccc(C(=O)NCc2nc(-c3cccc(C)c3)no2)cc1OC returned HepG2 viability -16.1%, DT40 TDP1 CPT inconclusive, TGFb SMAD3 inh inconclusive and TDP1 cell noCPT 16.4µM*.
Screening COc1cc(C2NC(=O)c3c(sc4c3CCN(C)C4)N2)cc(OC)c1OC (centres undefined) returned ATXN2 expr inh 7.5%, HepG2 viability 10.7%, DT40 TDP1 CPT inconclusive, S2 tox inactive, TGFb SMAD3 inh -3.9% and TDP1 cell noCPT inconclusive.
`Cc1cc(/C=C2\SC(=S)N(C)C2=O)c(C)n1-c1ccccc1O` gave ATXN2 expr inh -3.8%, HepG2 viability -55.0%, DT40 TDP1 CPT 20.6µM*, S2 tox inconclusive, TGFb SMAD3 inh 21.7% and TDP1 cell noCPT 8.2µM*.
`O=C(CSc1nc2cc(C(=O)NC3CCCC3)ccc2c(=O)n1CC1CCCO1)c1cccc(Cl)c1` (centres undefined) gave ATXN2 expr inh 12.9%, HepG2 viability -6.3%, DT40 TDP1 CPT 20.6µM*, S2 tox inactive, TGFb SMAD3 inh -19.4% and TDP1 cell noCPT 23.1µM*.
Cc1ccc(Cc2c(-c3cccc(Cl)c3)nc3c(C)cc(Br)cn23)cc1 was read as ATXN2 expr inh 13.0%, HepG2 viability -30.6%, DT40 TDP1 CPT 14.6µM*, S2 tox inactive, TGFb SMAD3 inh -7.0% and TDP1 cell noCPT 20.6µM*.
O=C(Nc1nc2c(s1)CN(Cc1ccccc1)CC2)C1CCC1 was read as ATXN2 expr inh 47.8%, HepG2 viability 11.2µM*, DT40 TDP1 CPT inconclusive, TGFb SMAD3 inh 7.0% and TDP1 cell noCPT inconclusive.
Screening COc1ccc(NC(=O)COc2ccc(-n3cnnn3)cc2)cc1OC returned ATXN2 expr inh 12.1%, HepG2 viability 7.5%, DT40 TDP1 CPT inconclusive, S2 tox inactive, TGFb SMAD3 inh -1.2% and TDP1 cell noCPT 23.1µM*.
Screening CC(C)(C)NC(=O)C12CCC(C)(c3nc4ccccc4nc31)C2(C)C (centres undefined) returned ATXN2 expr inh inconclusive, HepG2 viability -18.1%, DT40 TDP1 CPT 11.2µM*, S2 tox inactive, TGFb SMAD3 inh -15.9% and TDP1 cell noCPT 22.4µM*.
Screening CCOC(=O)N1CCC(NC(=O)CN2C(=O)CCSc3ccccc32)CC1 returned ATXN2 expr inh 8.2%, HepG2 viability 4.2%, DT40 TDP1 CPT 0.9%, S2 tox inactive, TGFb SMAD3 inh 8.2% and TDP1 cell noCPT -7.2%.
Screening COc1ccc(Cn2nnnc2C(c2ccc3ncccc3c2)N2CCN(C3CCCCC3)CC2)cc1 (centres undefined) returned ATXN2 expr inh -8.8%, HepG2 viability -18.2%, DT40 TDP1 CPT inconclusive, S2 tox inconclusive, TGFb SMAD3 inh -8.6% and TDP1 cell noCPT inconclusive.

Compound activity from PubChem BioAssay.
